{
  "source": "PubChem BioAssay (EPA / NIEHS)",
  "note": "Inconclusive results are not listed. Activity calls are given as the source filed them. How the source made its calls: active means hit-call score of the fitted dose curve at least 0.9, where 1 is the maximum; inconclusive means response in the unintended direction; inactive means score below 0.9.",
  "data": [
    {"target": "Oxysterols receptor LXR-alpha (Homo sapiens) (UniProt Q13133)", "sequence (Q13133 whole entry, looked up)": "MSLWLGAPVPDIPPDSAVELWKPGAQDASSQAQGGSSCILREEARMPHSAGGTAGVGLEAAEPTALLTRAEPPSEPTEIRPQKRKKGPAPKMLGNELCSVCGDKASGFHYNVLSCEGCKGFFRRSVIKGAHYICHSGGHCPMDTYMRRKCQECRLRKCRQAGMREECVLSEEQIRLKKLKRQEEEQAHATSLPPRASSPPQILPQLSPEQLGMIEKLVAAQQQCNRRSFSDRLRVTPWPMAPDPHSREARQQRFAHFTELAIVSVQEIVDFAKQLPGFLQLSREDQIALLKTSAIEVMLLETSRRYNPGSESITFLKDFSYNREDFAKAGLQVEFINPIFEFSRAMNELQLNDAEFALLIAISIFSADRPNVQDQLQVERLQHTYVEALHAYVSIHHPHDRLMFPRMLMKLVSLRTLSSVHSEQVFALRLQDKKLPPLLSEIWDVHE", "assay": "ATG_LXRa_TRANS: Attagene TRANS-FACTORIAL HepG2 Assay for human Liver X Receptor alpha (LXRa) (AID 2282980)", "settings": "HepG2 Attagene TRANS reporter, LXRa transactivation", "protocol": "ATG_TRANS is a cell-based, multiplexed-readout assay that uses HepG2, a human liver cell line, with measurements taken at 24 hours after chemical dosing in a 24-well plate.ATG_LXRa_TRANS is one of 30 assay component(s) measured or calculated from the ATG_TRANS assay. It is designed to make measurements of mRNA induction, a form of inducible reporter, as detected with fluorescence intensity signals by Reverse transcription polymerase chain reaction (RT-PCR) and Capillary electrophoresis technology.Data from the assay component ATG_LXRa_TRANS was analyzed into 1 assay endpoint. This assay endpoint, ATG_LXRa_TRANS, was analyzed in the positive analysis fitting direction relative to DMSO as the negative control and baseline of activity. Using a type of inducible reporter, measures of mRNA for gain-of-signal activity can be used to understand the reporter gene at the transcription factor-level as they relate to the gene NR1H3. Furthermore, this assay endpoint can be referred to as a primary readout, because this assay has produced multiple assay endpoints where this one serves a reporter gene function. To generalize the intended target to other relatable targets, this assay endpoint is annotated to the nuclear receptor intended target family, where the subfamily is non-steroidal.\nHuman liver HepG2 cells are transiently transfected with multiple reporter transcription units (MRTUs) in 6-well plates using FuGene 6 reagent (Roche; 3 ml FuGene/1 mg DNA). The MRTU constructs are regulated by a cis-regulating element (promoter). […] A major difference between the CIS and TRANS system is that in CIS activities of endogenous TFs are measured, whereas the TRANS assay evaluates changes in activities of exogenous, chimeric NR-Gal4 proteins. […] At the end of 24 hour incubation, total RNA was isolated using TriZol reagent (Invitrogen). The isolated RNA is then reverse-transcribed using oligo(dT) primer and Mo-MLV reverse transcriptase (Invitrogen) with DNAse I (Ambion) treatment for 30 min. The one-tenth of the produced cDNA was amplified by PCR using Taq DNA polymerase (Invitrogen) and two reporter sequence-specific primers. The PCR products were fluorescently labeled by primer extension with 6-arboxyfluorescein (6-FAM) 5'-labeled reporter sequence-specific primer (2 min at 95 C, 20 s at 68 C and 10 min at 72 C) and these products were digested with 5U of HpaI (New England Biolabs) for 2h at 37 C. The fragments were purified using Qiaquick PCR columns (Qiagen), analyzed on an ABI 3130xL genetic analyzer (Applied Biosystems) with peak positions identified by using a set of X-rhodamine (ROX)-labeled MapMarker1000 molecular weight standards (BioVentures). The raw capillary electrophoresis data was processed using Attagraph software (Attagene).", "values": [
      {"smiles": "O=C(O)c1ccccc1O", "outcome": "inactive"},
      {"smiles": "CC(=O)c1ccc2ccccc2c1", "outcome": "inactive"},
      {"smiles": "CC1=CC[C@@H]2C[C@H]1C2(C)C", "outcome": "inactive"},
      {"smiles": "CC(=O)CCc1ccc(O)cc1", "outcome": "inactive"},
      {"smiles": "CCC(C)(CCCC(C)C)OC(C)=O", "note": "(stereo not given)", "outcome": "inactive"},
      {"smiles": "COC(=O)c1cccc(C(=O)OC)c1", "outcome": "inactive"},
      {"smiles": "C[C@H](CCC(=O)O)[C@H]1CC[C@H]2[C@@H]3CC[C@@H]4C[C@H](O)CC[C@]4(C)[C@H]3CC[C@]12C", "outcome": "inactive"},
      {"smiles": "Nc1ccn([C@H]2CC[C@@H](CO)O2)c(=O)n1", "outcome": "inactive"},
      {"smiles": "CCCOC(=O)CC", "outcome": "inactive"},
      {"smiles": "CC1=CCC(=C(C)C)CC1", "outcome": "inactive"},
      {"smiles": "O=S(=O)(O)c1cc(S(=O)(=O)O)c2c(N=Nc3ccccc3)c(O)ccc2c1", "outcome": "inactive"},
      {"smiles": "CC(=O)OC(C)(C)C", "outcome": "inactive"},
      {"smiles": "OCCN1CCOCC1", "outcome": "inactive"},
      {"smiles": "C#C[C@]1(O)CC[C@H]2[C@@H]3CCc4cc(O)ccc4[C@H]3CC[C@@]21C", "outcome": "inactive"},
      {"smiles": "O=c1cc(-c2ccc(O)cc2)oc2cc(O)cc(O)c12", "outcome": "inactive"},
      {"smiles": "CCC(C)(C)c1cc(O)c(C(C)(C)CC)cc1O", "outcome": "inactive"},
      {"smiles": "O=S1(=O)CC(Cl)(Cl)C(Cl)(Cl)C1", "outcome": "inactive"},
      {"smiles": "C1=COCCC1", "outcome": "inactive"},
      {"smiles": "COC(=O)C(C)Oc1ccc(Oc2ncc(C(F)(F)F)cc2Cl)cc1", "note": "(stereo not given)", "outcome": "inactive"},
      {"smiles": "CC1=CC[C@@H](C(C)(C)O)CC1", "outcome": "inactive"},
      {"smiles": "Cc1cccc(C)c1", "outcome": "inactive"},
      {"smiles": "C=CCOCC(O)CO", "note": "(stereo not given)", "outcome": "inactive"},
      {"smiles": "COc1ccccc1O", "outcome": "inactive"},
      {"smiles": "C=C(C)C(=O)OCCC[Si](OC)(OC)OC", "outcome": "inactive"},
      {"smiles": "CC/C=C\\C#N", "outcome": "inactive"},
      {"smiles": "[O-]/[N+](=N\\O)c1ccccc1", "outcome": "inactive"},
      {"smiles": "CC/C(=C(\\c1ccccc1)c1ccc(OCCN(C)C)cc1)c1ccccc1", "outcome": "inactive"},
      {"smiles": "CC1(C)CC(=O)CC(C)(C)N1", "outcome": "inactive"},
      {"smiles": "Nc1ccc(O)c(N)c1", "outcome": "inactive"},
      {"smiles": "C1COCO1", "outcome": "inactive"},
      {"smiles": "CCCCCCC(O)CCOC(C)=O", "note": "(stereo not given)", "outcome": "inactive"},
      {"smiles": "Nc1ccc(N)c([N+](=O)[O-])c1", "outcome": "inactive"},
      {"smiles": "CCCCCCOC(C)=O", "outcome": "inactive"},
      {"smiles": "CC(C)(O)C(=O)c1ccc(OCCO)cc1", "outcome": "inactive"},
      {"smiles": "CCCCC(CC)COCCO", "note": "(stereo not given)", "outcome": "inactive"},
      {"smiles": "CC(C)(C)c1cc(CCC(=O)OCCSCCOC(=O)CCc2cc(C(C)(C)C)c(O)c(C(C)(C)C)c2)cc(C(C)(C)C)c1O", "outcome": "inactive"},
      {"smiles": "CC(=O)Nc1cc(S(=O)(=O)O)cc2cc(S(=O)(=O)O)c(N=Nc3ccccc3)c(O)c12", "outcome": "inactive"},
      {"smiles": "O=C(O)C1=NN(c2ccc(S(=O)(=O)O)cc2)C(=O)C1", "outcome": "inactive"},
      {"smiles": "CCCCCCCCCCCCCCCCCC(=O)OCCCCCCCCCCCCCC(C)C", "outcome": "inactive"},
      {"smiles": "CC1COC(=O)O1", "note": "(stereo not given)", "outcome": "inactive"}
    ]}
  ]
}
